ATXN2 expr inh: inhibitors of ATXN2 expression; Potency, µM (highest dose often 57 µM), inactives show at the highest dose activity change, negative = inhibition, actives largely listed as inhibitors; HEK-293 ATXN2-luciferase reporter, luminescence, 24 h; AID 1745845; hit rate 0.72% among 360,000; further: potency means the concentration at half of the fitted maximal effect; on the % scale 0 is the no-effect control and ±100 the full control effect; nearly all actives have a fitted effect of over 55% in size
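qHTS (up to 57 uM final) was run with 24 h compound exposure of reporter cells at 37 °C. Each well was multiplexed: SteadyGlo luminescence measured ATXN2-luciferase expression after a fluorogenic Gly-Phe-AFC viability readout (25 uM final).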
IL-1B inflam inh: inhibitors of inflammasome signaling (IL-1 beta secretion); THP-1 LPS/ATP IL-1B secretion, AlphaLISA, 16 h; stronger effect = lower value; activity change, % at 57.5 µM; hit rate 4.7% among 360,000; AID 743279; in the data active means activity change below about -50%; inconclusive means mostly about -30% to -49%; further: on the % scale 0 is the no-effect control and ±100 the full control effect
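Secreted IL-1B measured by AlphaLISA bead assay after 16 h compound exposure of THP-1 cells; compounds (final up to 57.5 uM) added 1 h before LPS (250 ng/mL) and ATP (1.25 mM) stimulation; lower signal means less secretion.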
HepG2 viability: HepG2 cytotoxicity, counter-screen for TGF-b inhibitors. HepG2 CAGA-GFP viability, ATP luminescence, 18 h. Potency, µM (titrated, usually from 46.1 µM), for the others: top-dose activity change, negative = cytotoxicity, hits mostly cytotoxic. hit rate 0.76% among 410,000. AID 588856; further: potency means the concentration at half of the fitted maximal effect
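HepG2 CAGA-GFP cells (1000/well, DMEM with 1% FBS) received compound, then TGF-beta at 500 pg/mL final, and were incubated 18 hours at 37 degrees C. Viability was read by CellTiter-Glo luminescence. Media-only wells were set as complete cell-killing and DMSO as no toxicity.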
TGFb SMAD3 inh: TGF-b pathway inhibition | Potency, µM (doses to about 46.1 µM), inactives show at the highest dose activity, negative = inhibition, usual class: inhibitors | HepG2 CAGA-GFP TGF-b/SMAD3 reporter, GFP fluorescence, 18 h; TGF-beta stimulated, 500 pg/mL final | hit rate 1.2% among 410,000; further: potency means the concentration at half of the fitted maximal effect; on the % scale 0 is the no-effect control and ±100 the full control effect; nearly all actives have a fitted effect of over 65% in size
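TGF-beta reporter screen: HEPG2 CAGA-GFP, 1% FBS, 500 pg/mL TGF-beta final, 18 h; per-cell GFP summed per well; curves fitted and categorized by class.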
S2 tox: reduces viability in counter-screen for ATXN expression inhibitors; S2 cells (HEK-293 line with an ATXN2-luciferase reporter) viability, CellTiter-Fluor protease fluorescence, 24 h; Potency, µM (top dose mostly 56.7 µM), most hits filed as cytotoxic; hit rate 0.49% among 400,000; further: potency means the concentration at half of the fitted maximal effect; nearly all actives have a fitted effect of over 40% in size
* hit, by the source's call; [ ] = dose if it differs, or a comment. Most compounds without a hit are left out; they make up all but 5.7% or so of the library. Unless noted, the call rests on the fitted dose curve; in most records, active means well fitted curve in the direction sought with a large enough effect; inconclusive means small, poorly fitted or top-dose-only effect, or another doubt; inactive means no such curve, though single readings can be large; an effect the other way counts as inactive or inconclusive.

For CCCCCCCCCCCCOCCO the results were ATXN2 expr inh 15% and S2 tox inactive.
C/C(=N\NC(=O)C(C)Oc1ccc([N+](=O)[O-])cc1)c1ccccn1 (stereo unspecified) was read as ATXN2 expr inh inconclusive, IL-1B inflam inh 61, HepG2 viability -26%, TGFb SMAD3 inh inconclusive and S2 tox 7.1µM*.
For CN(C)C(=O)c1ccc(NC(=O)Cn2nnnc2-c2ccccc2F)cc1 the results were HepG2 viability 4% and TGFb SMAD3 inh -11%.
`COc1cc(C)c(C(=O)CC(=O)c2c(C)cc(OC)cc2C)c(C)c1` gave ATXN2 expr inh 25µM*, IL-1B inflam inh 131, HepG2 viability -63%, TGFb SMAD3 inh 6% and S2 tox inactive.
`Cc1cccc(C)c1OCC(=O)N1CCc2ccccc2C1` gave ATXN2 expr inh 5%, IL-1B inflam inh -82*, HepG2 viability -9%, TGFb SMAD3 inh -18% and S2 tox inactive.
Screening Cc1c(CN(C)C)c2c(n1Cc1ccccc1)C(=O)c1ccccc1-2 returned ATXN2 expr inh -18%, IL-1B inflam inh -63*, HepG2 viability -61%, TGFb SMAD3 inh 19% and S2 tox inconclusive.
CN(C(=O)CO/N=C/c1ccc(Cl)cc1)c1ccccc1 was read as ATXN2 expr inh -18%, IL-1B inflam inh -51*, HepG2 viability 1%, TGFb SMAD3 inh 9% and S2 tox inactive.
For Cc1oc(-c2cccc(NC(=O)C3CCCN(C)C3)c2)nc1CNC(=O)c1coc2c1C(=O)CCC2 (stereo unspecified) the results were S2 tox inactive.
Screening O=[N+]([O-])c1cccc(C2NCC(c3ccccc3Cl)c3c2[nH]c2ccccc32)c1 (stereo unspecified) returned ATXN2 expr inh -15%, IL-1B inflam inh -63*, HepG2 viability 34%, TGFb SMAD3 inh inconclusive and S2 tox inconclusive.
For NC(=O)c1ccc(-c2nc(-c3ccc4c(c3)OCCO4)c(-c3ccccn3)[nH]2)cc1 the results were ATXN2 expr inh -32%.
For O=C(/C=C/NNC(=O)c1ccccc1)c1ccc([N+](=O)[O-])cc1 the results were ATXN2 expr inh 7.5µM*, IL-1B inflam inh 129, HepG2 viability -49%, TGFb SMAD3 inh inconclusive and S2 tox inconclusive.
For NC(=O)c1sc(=S)n(-c2ccc(Br)cc2)c1N the results were ATXN2 expr inh -14%, IL-1B inflam inh 58, HepG2 viability -25%, TGFb SMAD3 inh 11µM* and S2 tox inactive.
Screening O=C(C1CCN(S(=O)(=O)Cc2ccccc2)CC1)N1CCN(c2ccccc2)CC1 returned ATXN2 expr inh -1%, HepG2 viability -1%, TGFb SMAD3 inh 23% and S2 tox inactive.
Screening CCN(CCCNc1ncnc2nc[nH]c12)c1cccc(C)c1 returned ATXN2 expr inh -19%, IL-1B inflam inh 40, HepG2 viability -22%, TGFb SMAD3 inh inconclusive and S2 tox inactive.
Screening O=C(Nc1ccc2nc(-c3cccs3)c(-c3cccs3)nc2c1)N1CCOCC1 returned ATXN2 expr inh -19%, IL-1B inflam inh -60*, HepG2 viability -10%, TGFb SMAD3 inh 33% and S2 tox inactive.
`O=C1C=C(N2CCCCC2)c2ccccc2C1=O` gave ATXN2 expr inh 30µM*, IL-1B inflam inh -97*, HepG2 viability -103% and TGFb SMAD3 inh 2.8µM*.
For COc1cc(C(O)c2nc(-c3cccc(C(F)(F)F)c3)cs2)ccc1F (stereo unspecified) the results were ATXN2 expr inh -27%, IL-1B inflam inh inconclusive, HepG2 viability 11µM*, TGFb SMAD3 inh 13µM* and S2 tox inactive.
Screening COc1cccc(CSc2nc3n(n2)C(CC(C)C)C(C(=O)Nc2ccccc2OC)=C(C)N3)c1 (stereo unspecified) returned ATXN2 expr inh 8%, HepG2 viability 0%, TGFb SMAD3 inh -14% and S2 tox inactive.
For COc1ccc(-n2nc(C(=O)Nc3ccccc3OC)c3c4ccccc4n(C)c3c2=O)cc1Cl the results were HepG2 viability -3% and TGFb SMAD3 inh -12%.
`O=C(Nc1ccc(S(=O)(=O)N2CCOCC2)cc1)c1ccc([N+](=O)[O-])cc1Cl` gave ATXN2 expr inh -47%, IL-1B inflam inh 0, HepG2 viability 13%, TGFb SMAD3 inh -20% and S2 tox inconclusive.
For COc1ccc(-c2cc(C(=O)OCC(=O)N(C)C3CCS(=O)(=O)C3)c3ccccc3n2)cc1OC (stereo unspecified) the results were ATXN2 expr inh 10%, IL-1B inflam inh -62*, HepG2 viability -8%, TGFb SMAD3 inh -16% and S2 tox inactive.
`Cc1ccnc(NCc2ccc(Cl)cc2)c1` gave ATXN2 expr inh 22%, IL-1B inflam inh -58*, HepG2 viability 1%, TGFb SMAD3 inh 9% and S2 tox inconclusive.
`C=CCNC(=S)N/N=C(\C)c1cccc(OC)c1` gave ATXN2 expr inh 7%, IL-1B inflam inh -77*, HepG2 viability -16%, TGFb SMAD3 inh -28% and S2 tox inactive.
O=c1ccnc(Sc2ncccc2[N+](=O)[O-])[nH]1 was read as ATXN2 expr inh 3%, IL-1B inflam inh 16, HepG2 viability 1%, TGFb SMAD3 inh 12% and S2 tox inactive.
For Cn1nnnc1Sc1ncnc2scc(-c3cccc4ccccc34)c12 the results were ATXN2 expr inh inconclusive, HepG2 viability 2%, TGFb SMAD3 inh inconclusive and S2 tox inconclusive.
N/C(=N\OC(=O)Cc1ccc([N+](=O)[O-])cc1)c1ccc([N+](=O)[O-])cc1 was read as ATXN2 expr inh -17%, IL-1B inflam inh -1, HepG2 viability -7%, TGFb SMAD3 inh 7% and S2 tox inactive.
Screening Cc1ccc(CNC(=O)c2ccccc2NS(=O)(=O)c2ccc(Cl)nc2)cc1 returned ATXN2 expr inh -10%, IL-1B inflam inh -13, HepG2 viability -34%, TGFb SMAD3 inh 16µM* and S2 tox inconclusive.

Source: PubChem (National Center for Advancing Translational Sciences (NCATS))
